Sampled rows, rich in hits. Any-hit rate of the full collection: about 4.6%.
D1 potentiator: human D1 dopamine receptor positive modulation; P21728; HEK293 TREx D1 cells, calcium flux, dopamine EC20 potentiation; potentiation, % at 10 µM; actives 0.036% (n = 360,000); AID 504651; in the data active = potentiation above about 30%
D1 agonist: agonists of human D1 dopamine receptor | actives 1% (n = 360,000) | P21728 | activation, % at 2 µM | HEK293 T-REx D1 cells, calcium flux, agonist mode
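Inducible HEK293 T-REx D1 cells, force-coupled to calcium signalling, were plated at 4000 cells/well with tetracycline and held overnight at 30 C. After no-wash calcium dye loading, compound-evoked calcium rise over 180 s flagged agonists.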
Epigenetic derep: derepresses silenced GFP reporter in murine cells; murine LDR cells, GFP reporter derepression, 30 h; actives 0.2% (n = 280,000); Potency, µM (doses to about 53.9 µM), most hits filed as activators; active = well fitted activation curve with a large enough effect; inconclusive = small, poorly fitted or top-dose-only effect; also: nearly all actives have a fitted effect of over 60% in size
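Murine LDR cells bearing a silenced CMV-driven GFP reporter were exposed to compound for 30 h at 37 C. After PBS washes, GFP-positive cells (20-120 um objects) counted by laser-scanning microplate cytometry.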
D1 antagonist: human D1 dopamine receptor antagonism. HEK293 TREx D1 cells, calcium flux, dopamine EC80; hits give low values. activity change, negative = inhibition, % at 10 µM. actives 3.2% (n = 360,000). P21728; in the data active = activity change below about -30%
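Calcium flux readout: force-coupled, inducible Hek293 Trex D1 line, cells induced overnight at 30 C with tetracycline, dye-loaded 30–90 min at RT. Antagonism scored against EC80 dopamine challenge given 180 s after compound.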
TRHR enhancer: TRH receptor (human) allosteric enhancement. actives 0.66% (n = 360,000). TRHR cells, fluo-8 calcium fluorescence, EC20 TRH enhancement. enhancement, % at 2 µM; in the data active = enhancement above about 30%
Target sequence (P34981 whole entry, looked up): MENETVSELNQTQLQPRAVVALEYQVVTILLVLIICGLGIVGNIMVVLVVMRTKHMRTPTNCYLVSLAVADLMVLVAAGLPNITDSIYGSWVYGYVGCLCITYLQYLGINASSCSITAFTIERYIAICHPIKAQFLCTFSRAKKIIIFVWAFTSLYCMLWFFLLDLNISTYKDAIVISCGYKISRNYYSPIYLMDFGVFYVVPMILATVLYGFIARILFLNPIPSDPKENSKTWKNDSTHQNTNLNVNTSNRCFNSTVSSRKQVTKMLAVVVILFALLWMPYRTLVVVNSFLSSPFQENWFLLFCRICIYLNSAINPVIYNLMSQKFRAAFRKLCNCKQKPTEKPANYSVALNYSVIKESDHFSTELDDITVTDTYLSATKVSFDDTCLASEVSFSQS
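TRHR-expressing cells loaded with fluo-8 calcium dye were read kinetically (ex 480/em 530) during compound addition, then stimulated with an EC20 of TRH (10 nM final). Enhancement of the Gq-mediated intracellular calcium response was scored.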
TRHR agonist: TRH receptor (human) agonism. TRHR cells, calcium flux fluo-8, FDSS agonist mode. P34981. actives 0.18% (n = 360,000). activation, % at 2 µM. AID 493084
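TRHR-expressing cells loaded with fluo-8 calcium dye; 23 nL library compound pin-transferred, kinetic FDSS fluorescence (Ex 480/Em 530) recorded about 180 s for agonist-induced calcium release, before a 10 nM TRH EC20 addition for potentiator mode.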
Numbers stand for hits; ! = repeats disagree; [ ] = dose if it differs, or a comment. Rule as the data show it, unless noted: active = activation above about 30%; inactive = the rest.

For CC(C)(C)c1ccc(-c2nc(C#N)c(NCCCn3ccnc3)o2)cc1 the results were D1 potentiator inactive, D1 agonist 36, Epigenetic derep inactive, D1 antagonist inactive, TRHR enhancer inactive and TRHR agonist inactive.
Screening Cc1cc2[nH]c(=O)c3ccccc3n2n1 returned D1 potentiator inactive, D1 agonist inactive, Epigenetic derep inactive, D1 antagonist -72, TRHR enhancer inactive and TRHR agonist inactive.
Screening CSc1cccc(NC(=O)CCCOc2ccc(Cl)cc2C)c1 returned D1 potentiator inactive, D1 agonist inactive, Epigenetic derep inactive, D1 antagonist inactive, TRHR enhancer inactive and TRHR agonist inactive.
OCCN1CCN(c2nc(NCc3ccco3)c3ccccc3n2)CC1 was read as D1 potentiator inactive, D1 agonist inactive, Epigenetic derep inactive, D1 antagonist inactive, TRHR enhancer inactive and TRHR agonist inactive.
O=C(CCSc1ccc(F)cc1)Nc1ccc(-n2cnnn2)cc1 was read as D1 potentiator inactive, D1 agonist inactive, Epigenetic derep inactive, D1 antagonist -40, TRHR enhancer inactive and TRHR agonist inactive.
For O=C(NC(=S)Nc1ccc(Oc2ccc(Cl)cc2)cc1)c1ccccc1 the results were D1 potentiator inactive, D1 agonist inactive, Epigenetic derep inactive, D1 antagonist inactive, TRHR enhancer inactive and TRHR agonist inactive.
`COc1ccc(C(CNC(=O)c2cccc(S(=O)(=O)Nc3ccc(F)cc3)c2)N(C)C)cc1` (centres undefined) gave D1 potentiator inactive, D1 agonist 44.0, D1 antagonist inactive, TRHR enhancer 33.1 and TRHR agonist inactive.
For Cc1cccc(/N=C/c2nc(-c3ccccc3Br)oc2O)n1 the results were D1 potentiator inactive, D1 agonist inactive, Epigenetic derep inactive, D1 antagonist inactive, TRHR enhancer inactive and TRHR agonist inactive.
For COC(=O)NC(/C(C(=O)OC)=C(\C)NCc1ccccc1)c1ccco1 (centres undefined) the results were Epigenetic derep inactive[10.1 µM].
`CSc1ccc(CNC(=O)c2ccccc2NC(=O)c2nsc3ccccc23)cc1` gave D1 potentiator inactive, D1 agonist inactive, Epigenetic derep inactive, D1 antagonist inactive, TRHR enhancer inactive and TRHR agonist inactive.
Screening Cc1cc(Cl)ccc1OC(C)C(=O)NNC(=O)C1CCCCC1C(=O)O (centres undefined) returned D1 potentiator inactive, D1 agonist inactive, D1 antagonist inactive, TRHR enhancer inactive and TRHR agonist inactive.
For CCN(CCn1cccn1)C(=O)c1cc(COc2ccc(F)c(F)c2)on1 the results were D1 potentiator inactive, D1 agonist inactive, D1 antagonist -31.6, TRHR enhancer inactive and TRHR agonist inactive.
`CCOc1ccc2nc(SCC(=O)c3ccccc3)sc2c1` gave D1 potentiator inactive, D1 agonist inactive, Epigenetic derep inactive, D1 antagonist -42.5, TRHR enhancer inactive and TRHR agonist inactive.
`COc1cc(Cc2cnc(N)nc2N)cc(OC)c1OC` gave D1 potentiator inactive, D1 agonist inactive, Epigenetic derep inactive, D1 antagonist -47.5!, TRHR enhancer inactive and TRHR agonist inactive.
Screening COc1ccc(OCC(O)Cn2c(=N)n(Cc3ccccc3)c3ccccc32)cc1 (centres undefined) returned D1 potentiator inactive, D1 agonist 48, Epigenetic derep inactive, D1 antagonist -46, TRHR enhancer inactive and TRHR agonist inactive.
`O=C(c1cccc(NS(=O)(=O)c2ccc(F)cc2)c1)N1CCN(c2ccccc2)CC1` gave D1 potentiator inactive, D1 agonist inactive, D1 antagonist -42.3, TRHR enhancer inactive and TRHR agonist inactive.
Screening O=C(Nc1cc(S(=O)(=O)N2CCOCC2)ccc1O)c1ccc(NS(=O)(=O)c2ccc(Cl)s2)cc1 returned D1 potentiator inactive, D1 agonist inactive, Epigenetic derep inactive, D1 antagonist -68, TRHR enhancer inactive and TRHR agonist inactive.
For CC(Sc1nccn1C)C(=O)Nc1ccc(C(N)=O)cc1 (centres undefined) the results were D1 potentiator inactive, D1 agonist inactive, D1 antagonist inactive, TRHR enhancer 31.1 and TRHR agonist inactive.
`Cc1onc(-c2ccccc2)c1C(=O)NNC(=O)c1ccccc1O` gave D1 potentiator inactive, D1 agonist inactive, D1 antagonist inactive, TRHR enhancer inactive and TRHR agonist inactive.
Screening CCCOC(=O)CSc1nnc(-c2ccccc2)o1 returned D1 potentiator inactive, D1 agonist inactive, Epigenetic derep inactive, D1 antagonist inactive, TRHR enhancer inactive and TRHR agonist inactive.
For CCn1c(O)c(/C=C2\C=Nc3ccccc32)sc1=O the results were D1 potentiator inactive, D1 agonist inactive, Epigenetic derep inactive, D1 antagonist inactive, TRHR enhancer inactive and TRHR agonist inactive.
For CN(CC1CCCN(CCc2ccccc2F)C1)C(=O)c1ccoc1 (centres undefined) the results were D1 potentiator inactive, D1 agonist inactive, D1 antagonist inactive, TRHR enhancer inactive and TRHR agonist inactive.
For Oc1ccc(Br)cc1/C=N/NC(=S)NCCc1ccccc1 the results were D1 potentiator inactive, D1 agonist inactive, D1 antagonist inactive, TRHR enhancer inactive and TRHR agonist inactive.
Screening COc1ccc(C2CC(c3ccccc3)=NN2C(=O)COC(=O)c2cccnc2)cc1 (centres undefined) returned D1 potentiator inactive, D1 agonist inactive, Epigenetic derep inactive, D1 antagonist inactive, TRHR enhancer 37 and TRHR agonist inactive.
For O=C(Nc1csc([N+](=O)[O-])c1)Nc1ccccc1Cl the results were D1 potentiator inactive, D1 agonist inactive, Epigenetic derep inactive, D1 antagonist -31, TRHR enhancer inactive and TRHR agonist inactive.
For O=C(CCCn1c(SCC(=O)NCC2CCCO2)nc2ccccc2c1=O)NCc1ccccc1 (centres undefined) the results were D1 potentiator inactive, D1 agonist inactive, Epigenetic derep inactive, D1 antagonist inactive, TRHR enhancer inactive and TRHR agonist inactive.
For COc1ccccc1C(C)NS(=O)(=O)c1cccs1 (centres undefined) the results were D1 potentiator inactive, D1 agonist inactive, D1 antagonist inactive, TRHR enhancer inactive and TRHR agonist inactive.

From PubChem BioAssay
